Screens from PubChem BioAssay.
NALP1 inh: NALP1 inflammasome inhibitors in reconstituted yeast, colorimetric, S. cerevisiae, triplicate retest; S. cerevisiae NALP1/ASC/caspase-1 growth, X-gal OD620, 72 h; inhibition, % at 10 µM; hit rate 0.61% among 280,000; AID 2071, 2009; in the data active = inhibition mostly above about 24%, no sharp cut-off; inactive = mostly below about 32%
TIM10 inh: growth inhibitors of isogenic TIM10 control yeast, primary screen, counter-screen for tim10-1 yeast inhibitor project, luminescence, uHTS; S. cerevisiae TIM10 strain growth, BacTiter-Glo luminescence, 24 h; hit rate 1.4% among 330,000; inhibition, % at 10 µM;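 active = inhibition of 40% or more at the single tested concentration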;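 note: wild-type TIM10 isogenic control strain grown at permissive 25 °C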
tim10-1 inh: growth inhibitors of tim10-1 mutant yeast, primary screen, luminescence, uHTS | S. cerevisiae tim10-1 ts strain growth, BacTiter-Glo, 24 h | inhibition, % at 20 µM | hit rate 2.2% among 330,000 | AID 463190, 2010;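 active = inhibition of at least 40%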;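 note: mutant grown at 25 °C; 0% = DMSO wells with yeast and 100% = wells holding no yeast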
tim23-1 inh: growth inhibitors of tim23-1 mutant yeast, primary screen, luminescence, uHTS. S. cerevisiae tim23-1 growth, BacTiter-Glo luminescence, 24 h. inhibition, % at 20 µM. hit rate 1.3% among 330,000. AID 463212, 2010;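 active = growth inhibition of the mutant yeast at or above 50%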;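 note: temperature-sensitive mutant grown at 25 °C; plate controls were DMSO-treated mutant yeast for no effect and medium wells lacking yeast for full effect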
NALP3 yeast inh: NALP3 inflammasome inhibitors in reconstituted yeast, primary screen, luminescence, uHTS | inhibition, % at 10 µM | hit rate 0.39% among 330,000 | Yeast reconstituted NLRP3/ASC/caspase-1, beta-gal luminescence, 24 h | AID 2825, 2010;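 active = inhibition of 50% or more; inactive = inhibition below 50%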;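 note: plate controls were induced DMSO wells for no effect and uninduced yeast grown without galactose for full effect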
tim23-1 confirm: tim23-1 mutant yeast growth inhibitors, confirmation, luminescence, single concentration. shares compounds with tim23-1 inh. S. cerevisiae tim23-1 growth, BacTiter-Glo luminescence, 24 h. inhibition, % at 20 µM. hit rate 83% among 4,400. AID 463218, 2010;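 active = inhibition above about 39% in either of two replicate wells at 20 µM, limit read from the data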;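 note: temperature-sensitive tim23-1 mutant grown at 25 °C; 0% = DMSO wells with yeast and 100% = medium wells without yeast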
* = called active by the depositor; x = no result given. The list is not random: actives were taken first. Their share in the collection is about 4%.

SMILES	NALP1 inh	TIM10 inh	tim10-1 inh	tim23-1 inh	NALP3 yeast inh	tim23-1 confirm
O=C1NC(=Nc2ccccc2Cl)S/C1=C\c1cccc([N+](=O)[O-])c1	-0.2	35.6	16.5	55.4*	18.2	63.0*
Oc1ccc(Cl)cc1C1=NNC(c2ccc(Cl)cc2)C1 (stereo not given)	10.0	32.3	33.4	50.4*	5.2	50.4*
O=C(Cc1ccccc1)NNC(=O)Nc1ccccc1	-2.3	-9.7	5.2	18.7	7.7	x
C=CCn1c(SCC(=O)NCC)nc2sc3c(c2c1=O)CCC3	-4.6	12.8	3.7	11.2	5.0	x
CC1(C)CN(C(=S)Nc2ccc(F)cc2F)C1=O	10.2	3.5	24.3	5.2	8.4	x
Cc1ccc(C(=O)C(C)OC(=O)c2cc3cc([N+](=O)[O-])ccc3oc2=O)cc1 (stereo not given)	20.6	1.6	-17.9	72.1*	12.6	55.0*
COc1cc(SC)ccc1C(=O)Nc1ccc2c(c1)CCC2	5.6	5.2	29.6	50.7*	19.3	39.3*
CN(Cc1ccccc1)C(=O)c1ccc(NC(=O)C2CCCN(C(=O)OC(C)(C)C)C2)cc1 (stereo not given)	x	6.0	12.0	21.7	14.4	x
Cc1nc2ccccc2c(=O)n1/N=C/c1cc(Br)ccc1O	20.8	-1.4	35.5	69.2*	18.2	75.7*
COc1ccc(C(O)P(=O)(OCCC(C)C)c2ccc(N(C)C)cc2)cc1OC (stereo not given)	1.3	12.1	10.7	20.1	3.5	x
Cc1cccc(NS(=O)(=O)c2ccc3c(c2)oc(=O)n3C)c1C	-8.3	0.3	-5.0	95.1*	8.5	20.0
CCN(CC)c1ccc(C(=O)Nc2cccc(F)c2)cc1	2.1	18.7	21.1	64.9*	47.5	73.3*
OC(COc1ccc(Cl)c2ccccc12)CN1CCN(c2ccccn2)CC1 (stereo not given)	28.3	6.7	1.3	63.0*	49.0	4.5
CC1CN(C(=O)COC(=O)c2ccccc2O)CC(C)O1 (stereo not given)	-2.8	11.6	-7.9	-1.7	15.7	x
O=C(Nc1nc(-c2ccc3c(c2)OCO3)cs1)C1COc2ccccc2O1 (stereo not given)	x	30.9	36.5	34.3	18.0	x
C/C(N)=C(/C#N)C(=O)CSc1nc2ccccc2c(=O)n1Cc1ccc(F)cc1	18.2	16.0	-4.6	36.8	8.8	x
BrC(/C=N/N1CCN(Cc2ccccc2)CC1)=C/c1ccccc1	-3.8	-1.9	-15.1	-4.0	-4.7	x
Cc1cc(Br)ccc1NC(=O)c1ccco1	7.8	-13.1	-9.0	7.4	24.9	x
Nc1ccc(N=Nc2ccccc2O)c(N)c1	x	21.7	24.6	55.0*	41.7	46.3*
